# Screening data deposited in PubChem BioAssay by National Center for Advancing Translational Sciences (NCATS).
# In the library only some 19% were active in any assay of this set; here they are far more common.
# IL-1B inflam inh: blocks inflammasome-driven IL-1 beta release; 360,000 compounds, 4.7% hits; AID 743279; THP-1 LPS/ATP IL-1B secretion, AlphaLISA, 16 h; active compounds read low; activity change, % at 57.5 µM; in the data active = activity change below about -50%; inconclusive = mostly about -30% to -49%
#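 Secreted IL-1B measured by AlphaLISA bead assay after 16 h compound exposure of THP-1 cells; compounds (final up to 57.5 uM) added 1 h before LPS (250 ng/mL) and ATP (1.25 mM) stimulation; lower signal means less secretion.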
# HT1080 IDH1KD tx: kills HT-1080 cells with IDH1 knockdown | 360,000 compounds, 2% hits | Potency, µM (series often up to 46.1 µM), usual class: cytotoxic | HT-1080 IDH1 knockdown viability, ATP luminescence, 48 h
#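 IDH1KD HT-1080 cells, 750/well, RPMI + 5% FBS; compound pinned after 2 h settling; 48 h, 37 °C; CellTiter-Glo luminescence; % activity normalised to DMSO and no-cell wells; curves fitted, classed by r2 and efficacy.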
# HT1080NT lethal: kills 2HG-producing HT-1080-NT fibrosarcoma cells; AID 686970; HT-1080-NT fibrosarcoma viability, CellTiter-Glo ATP luminescence, 48 h; Potency, µM (highest dose often 46.1 µM), actives largely listed as cytotoxic; 360,000 compounds, 1.6% hits;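 also: NT is the 2HG producing partner of a matched IDH1 knockdown line; nearly all actives have a fitted effect of over 55% in size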
#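 Viability of the 2HG-overproducing fibrosarcoma line after 48 hours of compound exposure at 37 degrees C was determined by luminescence with CellTiter-Glo, and concentration-effect curves were then fitted and categorized.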
# DT40 TDP1 no CPT: qHTS for Inhibitors of human tyrosyl-DNA phosphodiesterase 1 (TDP1): qHTS in cells in absence of CPT; 420,000 compounds, 15% hits; DT40 Tdp1-/- hTDP1 cells, no CPT, ATP luminescence, 48 h; Potency, µM (doses to about 46.2 µM), usual class: inhibitors; also: nearly all actives have a fitted effect of over 55% in size
#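 No-CPT arm: Tdp1-/-;hTDP1 DT40 cells (400/well) plus compounds, incubated ≥48 hr at 37 °C. Readout CellTiter-Glo luminescence.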
# DT40 TDP1 CPT: DT40-hTDP1 cell growth loss with CPT; chicken DT40 Tdp1-/-;hTDP1 cells + 20 nM CPT, ATP luminescence, 48 h; Potency, µM (titrated, usually from 46.2 µM), usual class: inhibitors; 420,000 compounds, 12% hits; also: nearly all actives have a fitted effect of over 55% in size
#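 Cell growth measured by CellTiter-Glo luminescence after a minimum 48 h, 37 C compound exposure with 20 nM CPT in Tdp1-knockout DT40 cells stably expressing hTDP1, seeded 400/well; qHTS titration format.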
# ELG1 repair inh: ELG1-dependent DNA repair inhibition; 330,000 compounds, 2.3% hits; HEK293T ELG1-luciferase reporter, luminescence, 16 h; DNA damage induced by 5-fluorouridine; Potency, µM (titrated, usually from 46.1 µM), hits mostly inhibitors; also: nearly all actives have a fitted effect of over 55% in size
#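 5-Fluorouridine DNA damage + compound/DMSO, 2,000 cells/well, 16 h, 37 °C/5% CO2. ONE-Glo, 30 min RT, luminescence. Readout = decrease in reporter signal.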
# A number is an active result; – = inactive; ? = inconclusive; · = not tested or not shown; [ ] = remark or other dose. Unless noted, calls follow the shape of the dose curve; as a rule, active = well fitted curve in the direction sought with a large enough effect; inconclusive = small, poorly fitted or top-dose-only effect, or another doubt; inactive = no such curve, though single readings can be large; an effect the other way counts as inactive or inconclusive.
SMILES,IL-1B inflam inh,HT1080 IDH1KD tx,HT1080NT lethal,DT40 TDP1 no CPT,DT40 TDP1 CPT,ELG1 repair inh
N#Cc1ccc(CN2CC[C@@]3(CCCNC3)C2)cc1,·,·,·,?,–,·
CCC[C@H](N[C@@H](CCC)[C@H](O)c1ccccc1)[C@H](O)c1ccccc1,-58,–,–,23µM,26µM,·
COCCNC(=S)N1Cc2ccccc2-n2nncc2C1,–,–,–,–,–,·
Clc1ccc(NC2=NCCCS2)cc1Cl,–,–,–,?,–,?
C[C@]12C=CC(=O)C=C1CC[C@@H]1[C@@H]2CC[C@@]2(C)[C@H]1CC[C@]2(C)O,·,·,·,19µM,?,·
CNC(C)[C@H](O)c1ccccc1 (some centres undefined),·,·,·,–,–,·
Cc1ccc(-c2cc(-c3ccccc3)cc(-c3ccccc3)[n+]2-c2ccccc2)cc1,-100,12µM,?,0.92µM,1.6µM,?
CC(C)C(=O)c1cn(Cc2ccc(C#N)cc2)c2ccccc12,–,–,–,?,29µM,18µM
CCCCCCn1c(O)c(C=NC2CCN(Cc3ccccc3)CC2)c(=O)[nH]c1=O,–,–,–,10.3µM,20.6µM,20.6µM
C=CCCC[C@@H]1OC(=O)CNC(=O)C([C@@H](C)CC)NC(=O)[C@@H]2CCCN2C(=O)C([C@@H](C)CC)OC(=O)[C@H](Cc2ccccc2)N(C)C(=O)[C@H](C(C)C)NC(=O)C1(C)C (some centres undefined),-52,?,?,16µM,13µM,·
Cn1c(O)c(C(=N)COc2ccccc2)c(=O)n(C)c1=O,–,–,–[9.24 µM],–,–,–
O=c1[nH]c2ccccc2n1C1CCN(C(c2ccccc2OC(F)(F)F)c2nnnn2-c2ccc3c(c2)OCCO3)CC1 (centres undefined),-56,23µM,?,4.6µM,7.3µM,·
C=CCn1c(O)c(C=NC2CCN(Cc3ccccc3)CC2)c(=O)[nH]c1=O,–,–,?,–,–,–
Cc1cc(C=C2C(=O)NC(=O)NC2=O)c(C)n1-c1ccc2c(c1)OCO2,–,–,–,–,–,–
C=CCn1c(O)c(C(CC)=NCCc2ccccc2)c(=O)[nH]c1=O,–,–,–,?,?,?
CC(C)OCC(O)CN1CC2C[C@@H](C1)Cn1c2cccc1=O (some centres undefined),–,–,–,–,–,–
COc1cc(OC)c(OC)cc1CNCCc1cccc(F)c1,–,–,–,?,–,–
Cc1c(N=Nc2c(O)n(C)c(=O)n(C)c2=O)c(=O)n(-c2ccccc2)n1C,–,–,–,–,–,–
CCC(=NCCc1ccccc1)c1c(O)n(C)c(=O)n(C)c1=O,–,?,?,8.2µM,?,?
N#Cc1ccccc1NC(=O)c1cccn(Cc2ccccc2)c1=O,·,·,·,15µM,18µM,·
Cc1ccccc1C(=O)Nc1ccc(C(=O)OCc2cc(=O)n3nc(C4CC4)sc3n2)cc1,·,·,·,?,21µM,·
Cc1cc(C=C2C(=O)NC(=S)NC2=O)c(C)n1-c1ccc2c(c1)OCO2,-101,?,–,?,?,–
Cc1ccsc1CNCCc1ccccc1F,–,–,–,–,–,–
CN(C)c1ccc(-[n+]2c(-c3ccccc3)cc(-c3ccccc3)cc2-c2ccccc2)cc1,-92,2.6µM,10µM,0.41µM,0.33µM,4.6µM
CCOC(=O)Cn1c(=O)oc2cc(S(=O)(=O)Nc3c(C)cc(C)cc3C)ccc21,–,?,?,?,?,–
SMILES,IL-1B inflam inh,HT1080 IDH1KD tx,HT1080NT lethal,DT40 TDP1 no CPT,DT40 TDP1 CPT,ELG1 repair inh
Cc1ccc(-c2nn(Cc3ccccc3)cc2C=O)cc1,–,–,–,?,–,?
S=C(NCCc1ccccc1)N1Cc2cc(-c3ccccc3)ccc2-n2nncc2C1,–,?,–,?,?,·
C=CCn1c(O)c(C(=O)CCCCCC)c(=O)[nH]c1=O,–,?,?,8.2µM,12µM,?
CCOP(=S)(OCC)Oc1nc(Cl)c(Cl)cc1Cl,–,–,–,–,–,–
CCCNc1oc(-c2cccc3ccccc23)nc1C#N,–,–,–,–,–,?
CCOc1cccc(CC(=O)NCc2ccc3c(c2)CCN3C(=O)c2cccc(C)c2)c1OCC,·,·,·,21µM,21µM,·
CCOC(=O)C1(c2ccccc2)CCN(CCC(=O)Nc2ccccc2OC)CC1,–,–,–,12µM,21µM,?
COc1cc(C[C@H](C)N)c(OC)cc1C,·,·,·,–,–,·
COC(=O)C1=C(c2ccc3ccccc3c2)C[C@@H]2CC[C@H]1N2C(=O)NC(C)C,–,–,–,18µM,?,–
S=c1[nH]nc(Cn2c(-c3ccccn3)nc3ccccc32)n1-c1ccc2c(c1)OCCO2,–,–,–,–,–,?
CC1CC(C)OP(=O)(OCCC#N)O1 (centres undefined),–,–,–,–,–,·
O=[N+]([O-])NC1=NCCN1Cc1ccc(Cl)nc1,–,–,–,2.6µM,·,–
S=C(NCCc1ccccc1)N1Cc2ccccc2-n2nncc2C1,–,–,–,20.6µM,?,·
COc1ccccc1N=c1scc(-c2ccc(S(=O)(=O)N3CCCC3)cc2)n1C,·,·,·,2.9µM,5.2µM,·
Cc1ccc(-c2cc(-c3ccc(C)cc3)[n+](-c3ccc(C(=O)[O-])cc3)c(-c3ccc(C)cc3)c2)cc1,–,–,–,?,?,?
CC(C)(C)C1(CCO)C(=O)NC(=S)NC1=O,–,–,–,–,–,·
CC(C)c1onc(C(=O)N2CCC3(CC2)OCCO3)c1[N+](=O)[O-],–,–,–,–,–,–
OC[C@@H](O)[C@H]1O[C@@H]2O[C@H](C(Cl)(Cl)Cl)O[C@@H]2[C@H]1O,·,·,·,–,–,·
CCOC(=O)[C@]12Cc3c(cc(OC)c(OC)c3OC)[C@H]1N(CCC(=O)OC)C(=O)c1ccccc12,-116.3,?,?,16.4µM,18.4µM,·
CN(C)CCc1c[nH]c2ccccc12,·,·,·,–,–,·
Cn1nccc1C(=O)N1CCC2(CC1)OCCO2,–,–,–,–,–,–
CN(Cc1ccccc1)C1CCCN(C(=O)COc2ccccc2Cl)C1 (centres undefined),–,–,–,16µM,?,–
COc1cccc(C(c2nnnn2-c2ccc3c(c2)OCCO3)N2CCC(n3c(=O)[nH]c4ccccc43)CC2)c1OC (centres undefined),–,?,?,2.3µM,2.9µM,·
